This passage reports outcome and Potency results from PubChem BioAssay (Tox21).

A short description of assay [1]: qHTS assay to test for compound auto fluorescence at 535 nm (green) in HEK293 cells (AID 720680).
A short description of assay [2]: qHTS assay to test for compound auto fluorescence at 460 nm (blue) in HEK293 cell free culture (AID 720681). The essentials:
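Compounds were added to cell-free DMEM with 10% FBS and fluorescence read directly. The blue channel used 405 nm excitation and 460 nm emission, with triamterene as the reference fluorophore.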
Background: In qHTS, concentration-response curves come from the screen itself.

The nature of assay [3]: qHTS assay to test for compound auto fluorescence at 535 nm (green) in HEK293 cell free culture (AID 720682). The essentials:
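Green-label autofluorescence (485 nm excitation, 535 nm emission) measured on compound added to cell-free culture medium (DMEM, 10% FBS). Output is expressed relative to fluorescein.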

Assay [4] in a line: qHTS assay to test for compound auto fluorescence at 590 nm (red) in HEK293 cell free culture (AID 720683). The essentials: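 Cell-free wells of DMEM with 10% FBS received compound, and intrinsic fluorescence was read at excitation/emission 540/590 nm. Values expressed as equivalence to Rose Bengal sodium.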
Assay [5] can be described thus: qHTS assay to test for compound auto fluorescence at 590 nm (red) in HepG2 cell free culture (AID 720684). The essentials:
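Auto fluorescence equivalency versus Rose Bengal sodium, red channel Ex/Em 540/590 nm; compounds in cell-free MEM/10% FBS; DMSO vehicle control.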

The nature of assay [6]: qHTS assay to test for compound auto fluorescence at 460 nm (blue) in HepG2 cell free culture (AID 720685). The essentials:
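Cell-free plates of MEM plus 10% FBS received 23 nL compound or DMSO vehicle; blue-channel (405/460 nm) intensity scored against triamterene as reference fluorophore.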

Assay [7] is described as follows: qHTS assay to test for compound auto fluorescence at 535 nm (green) in HepG2 cell free culture (AID 720686).
The nature of assay [8]: qHTS assay to test for compound auto fluorescence at 460 nm (blue) in HepG2 cells (AID 720687). The essentials:
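HepG2 cells in MEM with 10% FBS, attached overnight at 37 C, were exposed to compound or DMSO for 1 hr at 37 C, 5% CO2. Blue fluorescence was read at 405/460 nm, with triamterene as reference fluorophore.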

Assay [9] can be described thus: qHTS assay for identifying genotoxic compounds that show differential cytotoxicity against isogenic chicken DT40 cell lines with known DNA damage response pathways - wild type cell line (AID 743012). Also: nearly all actives have a fitted effect of over 60% in size. Also: potency is read from the fitted curve at half-maximal effect. The essentials:
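Viability by ATP luminescence (CellTiter-Glo, 30 min RT) after 40 h compound treatment at 37 C/5% CO2, using 300 parental DNA repair-proficient DT40 cells per well.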

A short description of assay [10]: qHTS assay for identifying genotoxic compounds that show differential cytotoxicity against isogenic chicken DT40 cell lines with known DNA damage response pathways - Rev3 mutant cell line (AID 743014). Also: nearly all actives have a fitted effect of over 55% in size. Also: potency is read from the fitted curve at half-maximal effect.
The nature of assay [11]: qHTS assay for identifying genotoxic compounds that show differential cytotoxicity against isogenic chicken DT40 cell lines with known DNA damage response pathways - Rad54/Ku70 mutant cell line (AID 743015). Also: nearly all actives have a fitted effect of over 60% in size. Also: potency is read from the fitted curve at half-maximal effect.
A short description of assay [12]: qHTS assay to identify small molecule antagonists of the androgen receptor (AR) signaling pathway - cell viability counter screen (AID 743033; also: nearly all actives have a fitted effect of over 45% in size; also: potency is read from the fitted curve at half-maximal effect).
Assay [13] can be described thus: qHTS assay to identify small molecule antagonists of the androgen receptor (AR) signaling pathway using the MDA cell line - cell viability counter screen (AID 743041; also: nearly all actives have a fitted effect of over 45% in size). Put shortly:
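Compound exposure lasted 16 h at 37C in MDA-kb2 AR-luc cells stimulated with R1881. Protease-based CellTiter-Fluor reagent was applied for the final 30 min and fluorescence measured.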

The nature of assay [14]: qHTS assay to identify small molecule antagonists of the thyroid receptor (TR) signaling pathway - cell viability counter screen (AID 743064). Also: nearly all actives have a fitted effect of over 50% in size. Also: potency is read from the fitted curve at half-maximal effect. Put shortly:
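GH3.TRE-Luc rat pituitary cells dosed after 4 hr plating, co-stimulated with T3 at 1 nM final, incubated 23.5 h at 37 C. Viability measured in the same wells by CellTiter-Fluor fluorescence after 30 min further at 37 C.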

For assay [15], the target named is Glucocorticoid receptor (Homo sapiens) (UniProt P04150). Nature of the assay: qHTS assay to identify small molecule agonists of the glucocorticoid receptor (GR) signaling pathway (AID 720691; active = well fitted activation curve with a large enough effect in the signal ratio in the repeat runs, not every such curve was filed as active; the % refers to the signal ratio). The essentials: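 Agonist-mode qHTS in HeLa cells stably expressing a glucocorticoid-response-element beta-lactamase reporter. Fluorescence intensity read with FRET substrate (2 h, room temperature) after 18 h compound treatment at 37 C.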

Assay [16] shares this target. The assay is described as follows: qHTS assay to identify small molecule antagonists of the glucocorticoid receptor (GR) signaling pathway (AID 720692; active = well fitted inhibition curve with a large enough effect in the signal ratio in the repeat runs, not every such curve was filed as active; the % refers to the signal ratio). Put shortly: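 Inhibition of dexamethasone-driven (5 nM final) beta-lactamase expression was measured in GRE-reporter HeLa cells over 18 h at 37C. Fluorescence was read after 2 h with the B/G FRET substrate at room temperature.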

A short description of assay [17]: qHTS assay to identify small molecule antagonists of the glucocorticoid receptor (GR) signaling pathway - cell viability counter screen (AID 720693). Also: nearly all actives have a fitted effect of over 55% in size.
Assay [18] concerns the target Androgen receptor (Homo sapiens) (UniProt P10275). Nature of the assay: qHTS assay to identify small molecule agonists of the androgen receptor (AR) signaling pathway (AID 743036; active = well fitted activation curve with a large enough effect in the signal ratio in the repeat runs, with a control signal flat, not every such curve was filed as active; the % refers to the signal ratio). The essentials:
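AR-UAS-bla HEK293 cells, plated 4 h before dosing, were treated with compound for 16 h at 37C. beta-Lactamase reporter read after 2 h with LiveBLAzer B/G FRET substrate at room temperature.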

Assay [19] has the same target. Nature of the assay: qHTS assay to identify small molecule agonists of the androgen receptor (AR) signaling pathway using the MDA cell line (AID 743040; also: nearly all actives have a fitted effect of over 20% in size). Put shortly:
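Testing was done with the MDA-kb2 AR-luc line, a human breast carcinoma stably transfected with MMTV-luciferase containing AR and GR response elements. Cells were exposed 16 h at 37C before ONE-Glo luminescence detection.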

For assay [20] the target is unchanged. The assay is described as follows: qHTS assay to identify small molecule antagonists of the androgen receptor (AR) signaling pathway using the MDA cell line (AID 743042; also: nearly all actives have a fitted effect of over 55% in size; also: potency is read from the fitted curve at half-maximal effect). The essentials: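 MDA-kb2 breast carcinoma cells carrying MMTV-luciferase (AR/GR responsive) were co-treated with compounds and the agonist R1881 for 16 h at 37C. Inhibition read as ONE-Glo luminescence; CellTiter-Fluor fluorescence measured in parallel for cytotoxicity.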

A number with no mark means an inactive call. Inconclusive results are not listed. The source made the active and inactive calls. Unless noted, calls follow the shape of the dose curve; as a rule, active = well fitted curve in the direction sought with a large enough effect in the repeat runs; inconclusive = weak or mixed curves; inactive = no such curve, though single readings can be large; an effect the other way counts as inactive or inconclusive.

Chain of Androgen receptor (Homo sapiens) (P10275 whole entry, looked up): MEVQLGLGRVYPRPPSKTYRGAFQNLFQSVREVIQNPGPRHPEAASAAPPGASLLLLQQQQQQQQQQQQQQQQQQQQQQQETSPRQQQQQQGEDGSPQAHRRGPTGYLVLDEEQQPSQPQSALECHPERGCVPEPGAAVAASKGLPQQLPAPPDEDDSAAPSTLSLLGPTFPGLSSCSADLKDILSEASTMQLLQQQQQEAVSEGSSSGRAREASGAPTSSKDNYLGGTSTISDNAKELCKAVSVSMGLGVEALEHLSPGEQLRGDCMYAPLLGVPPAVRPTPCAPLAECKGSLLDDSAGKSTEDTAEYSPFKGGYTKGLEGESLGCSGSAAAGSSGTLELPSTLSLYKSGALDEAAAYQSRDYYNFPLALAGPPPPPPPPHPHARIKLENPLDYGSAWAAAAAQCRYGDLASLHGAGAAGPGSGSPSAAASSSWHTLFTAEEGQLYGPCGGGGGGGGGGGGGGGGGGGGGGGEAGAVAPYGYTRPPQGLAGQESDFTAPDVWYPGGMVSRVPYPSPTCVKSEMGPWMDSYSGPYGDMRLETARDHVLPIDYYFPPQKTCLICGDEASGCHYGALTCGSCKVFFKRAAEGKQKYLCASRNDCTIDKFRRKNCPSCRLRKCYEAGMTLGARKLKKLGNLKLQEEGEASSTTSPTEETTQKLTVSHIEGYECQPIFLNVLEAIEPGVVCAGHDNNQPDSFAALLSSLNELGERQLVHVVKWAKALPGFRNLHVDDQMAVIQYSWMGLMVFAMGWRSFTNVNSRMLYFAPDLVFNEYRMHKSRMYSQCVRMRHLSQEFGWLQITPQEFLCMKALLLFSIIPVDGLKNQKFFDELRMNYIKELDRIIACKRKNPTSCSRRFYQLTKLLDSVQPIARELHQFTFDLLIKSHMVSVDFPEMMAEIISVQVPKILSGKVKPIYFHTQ
Chain of Glucocorticoid receptor (Homo sapiens) (P04150 whole entry, looked up): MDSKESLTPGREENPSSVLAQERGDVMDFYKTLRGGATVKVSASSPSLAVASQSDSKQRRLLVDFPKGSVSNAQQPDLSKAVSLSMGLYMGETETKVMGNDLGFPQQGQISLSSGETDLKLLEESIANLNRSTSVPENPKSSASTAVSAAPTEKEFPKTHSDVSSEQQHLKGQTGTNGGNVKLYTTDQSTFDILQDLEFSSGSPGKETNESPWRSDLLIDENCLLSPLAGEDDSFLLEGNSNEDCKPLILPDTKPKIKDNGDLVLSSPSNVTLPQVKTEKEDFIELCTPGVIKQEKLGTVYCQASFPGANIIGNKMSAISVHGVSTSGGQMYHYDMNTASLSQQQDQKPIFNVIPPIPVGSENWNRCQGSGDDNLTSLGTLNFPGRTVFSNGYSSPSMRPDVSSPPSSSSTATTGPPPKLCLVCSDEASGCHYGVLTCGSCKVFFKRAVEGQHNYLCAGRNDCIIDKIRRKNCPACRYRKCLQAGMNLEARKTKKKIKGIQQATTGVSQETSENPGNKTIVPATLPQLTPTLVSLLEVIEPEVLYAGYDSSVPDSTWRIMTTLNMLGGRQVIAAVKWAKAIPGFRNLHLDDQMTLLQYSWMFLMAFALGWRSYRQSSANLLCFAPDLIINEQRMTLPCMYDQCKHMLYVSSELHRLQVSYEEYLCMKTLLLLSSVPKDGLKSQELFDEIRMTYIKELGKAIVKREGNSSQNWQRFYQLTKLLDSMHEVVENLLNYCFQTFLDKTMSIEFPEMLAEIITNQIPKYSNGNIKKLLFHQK

`Nc1nc(Cl)nc2c1ncn2[C@@H]1O[C@H](CO)[C@@H](O)[C@@H]1F`: the compound was classed as inactive in assay [1], in assay [3], in assay [4], in assay [5] and in assay [7]. For the same compound, the Potency entry in assay [2], in [6], in assay [8], in assay [12] and in assay [13] was “inactive” each time. For the same compound, the Potency in [9] was 0.0019 µM (active); in assay [10], 0.0019 µM (active); in assay [11] it was 0.0024 µM (active); in [14] it was 0.237 µM (active).

Turning to `CCOC(=N)CC(=O)OCC`, the call in assay [1], in [3], in [4], in assay [5] and in assay [7] was inactive. The Potency result in assay [2], in assay [6], in [8], in assay [9], in assay [11] and in assay [12] was “inactive” each time. The Potency result in [13] and in assay [14] was “inactive” in each case.

As for `CCOC(=O)CC(=O)C(=O)OCC`, the compound was classed as inactive in assay [1], in [3], in [4], in assay [5] and in assay [7]. The Potency result in [2], in assay [6], in assay [15], in assay [16], in assay [17] and in assay [9] was “inactive” in each case. The Potency result in assay [10], in assay [11], in assay [12], in assay [18], in [19] and in assay [13] was “inactive” each time. The Potency entry in [20] and in assay [14] was “inactive” throughout.

For the compound `Nc1ccc(S(=O)(=O)O)c(N)c1`, the compound was classed as inactive in assay [1], in assay [3], in assay [4], in assay [5] and in assay [7]. Also, the Potency entry in [2], in assay [6], in assay [15], in assay [16], in assay [17] and in assay [9] was “inactive” each time. The Potency entry in assay [10], in assay [11], in [12], in [13] and in [14] was “inactive” in each case.

As for `Oc1ccc(Nc2ccccc2)cc1`, the compound was classed as inactive in [1], in assay [3], in [4], in assay [5] and in assay [7]. Further, the Potency entry in assay [2], in assay [6], in [15], in assay [16], in assay [17] and in assay [12] was “inactive” throughout. For the same compound, the Potency entry in assay [18], in assay [19] and in assay [13] was “inactive” each time. For the same compound, the Potency in assay [9] is 5.45 µM (active); in assay [10], 6.11 µM (active); in assay [11], 6.86 µM (active); in assay [14] it was 54.5 µM (active).

As to `CC(C)(C)C(=O)O`, the call in [1], in [3], in assay [4], in [5] and in assay [7] was inactive. Moreover, the Potency result in assay [2], in assay [6], in assay [15], in assay [17], in [9] and in assay [10] was “inactive” throughout. Besides, the Potency entry in assay [11], in assay [12], in assay [13] and in assay [14] was “inactive” throughout.

On to `CC(C)(O)c1ccccc1CC[C@@H](SCC1(CC(=O)O)CC1)c1cccc(/C=C/c2ccc3ccc(Cl)cc3n2)c1`, for which the result in [1], in [3], in [4], in [5] and in assay [7] was inactive. Further, the Potency entry in assay [2], in assay [6], in assay [8], in [9], in assay [10] and in assay [11] was “inactive” each time. The Potency entry in assay [12], in [19], in [13] and in assay [20] was “inactive” each time.

`CCCCC(CC)COC(=O)COc1ccc(Cl)cc1C` (configuration not stated): the compound was classed as inactive in assay [1], in assay [3], in assay [4], in assay [5] and in [7]. The Potency result in assay [2], in assay [6], in assay [8], in assay [17], in assay [12] and in assay [13] was “inactive” each time. For the same compound, the Potency entry in assay [14] is “inactive”.

In the case of `CC1C2CC(CC2C2CCCC(O)C2)C1(C)C` (configuration not stated), the outcome in assay [1], in assay [3], in assay [4], in assay [5] and in assay [7] was inactive. In addition, the Potency entry in assay [2], in [6], in assay [8], in assay [17], in assay [13] and in assay [14] was “inactive” in each case. In assay [10], the Potency was 24.3 µM (active).

As to `NCC1CCCC(CN)C1` (configuration not stated), the compound was called inactive in [1], in [3], in [4], in [5] and in [7]. The Potency entry in assay [2], in assay [6], in assay [15], in assay [16], in assay [17] and in [10] was “inactive” each time. In addition, the Potency result in assay [11], in assay [12], in [18], in assay [19], in assay [13] and in [20] was “inactive” in each case. Further, in assay [14], the Potency result is “inactive”.

With `C=CC(C)=CCC=C(C)C`, the compound was called inactive in assay [1], in [3], in assay [4], in assay [5] and in assay [7]. Moreover, the Potency result in assay [2], in assay [6], in assay [8], in assay [17], in assay [10] and in [12] was “inactive” each time. Besides, the Potency entry in [13] and in assay [14] was “inactive” each time.

Take `O=C(Nc1ccc([N+](=O)[O-])cc1)Nc1ccc([N+](=O)[O-])cc1`: the compound was called inactive in assay [1], in [3], in [4], in assay [5] and in [7]. Further, the Potency entry in [2], in [6], in [15], in assay [17] and in assay [13] was “inactive” throughout. Also, the Potency is 10.6 µM (active) in assay [9], 10.6 µM (active) in [10] and 11.9 µM (active) in assay [11].

For `Fc1ccccc1[C@@H](F)COC1CCC(Nc2ncnc3[nH]ncc23)CC1` (some centres not stated), the call in assay [1], in [3], in assay [4], in assay [5] and in [7] was inactive. Moreover, the Potency entry in assay [2], in assay [6], in assay [15], in assay [17] and in [19] was “inactive” in each case. Besides, the Potency was 15.4 µM (active) in [9]; 17.2 µM (active) in assay [10]; 12.2 µM (active) in assay [11]; 49 µM (active) in [12]; 19.3 µM (active) in assay [20].

Consider `O=C(Nc1ccccc1)Nc1ccccc1`, for which the compound was classed as inactive in assay [1], in assay [3], in assay [4], in assay [5] and in [7]. Moreover, the Potency entry in [2], in assay [6], in assay [8], in [17] and in assay [14] was “inactive” each time. Besides, the Potency in [10] is 48.8 µM (active).

As to `CCC(Cc1ccccc1)(C(=O)c1ccc(N2CCOCC2)cc1)N(C)C` (configuration not stated), the call in assay [1], in [3], in [4], in assay [5] and in assay [7] was inactive. Also, the Potency result in [2], in [6] and in [8] was “inactive” throughout. The Potency in [9] was 7.7 µM (active); in assay [10] it was 4.33 µM (active); in assay [11], 9.69 µM (active).

On to `CCNC(=O)N1CCN(CCCC(c2ccc(F)cc2)c2ccc(F)cc2)CC1`, for which the compound was called inactive in assay [1], in assay [3], in assay [4], in assay [5] and in assay [7]. Further, the Potency entry in assay [2], in assay [6], in assay [15] and in assay [17] was “inactive” each time. Besides, the Potency is 5.31 µM (active) in assay [9], 7.5 µM (active) in [10] and 6.68 µM (active) in assay [11].
